Tests used:
Experiment in all cases: DAPPL (digital affinity profiling via proximity ligation, sequencing); 10 mM Tris-HCl pH 7.5, 50 mM NaCl, 1 mM DTT, 4% glycerol, room temperature, 30 min; GST-TFs on glutathione beads, 16-mer random dsDNA library, 0.1% formaldehyde crosslink after washing; high values mean tight binding
[1] = target: ETV5 (Homo sapiens, UniProt P41161 1-510); settings: protein: recombinant; tags: N-terminal GST; dsDNA, one strand shown
Procedure, shortened: (§1)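 The binding signal reported is, for every hexamer, its read frequency for a factor over its read frequency for the tag-only sample. Reads came from pools of yeast-expressed, GST-fused human transcription factors on glutathione beads, barcoded with DNA and mixed with that sample, which were incubated with 200 nmole of a random double-stranded 16-mer DNA library in Tris/NaCl/DTT/glycerol buffer at room temperature for 30 min. After washing, the pools were crosslinked with 0.1% formaldehyde, proximity-ligated with BsaI/T4 ligase for 1 h at 37 °C, PCR-amplified and sequenced on an Illumina NextSeq500.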

[2] = target: HSF1 (Homo sapiens, UniProt Q00613 1-529); settings: protein: recombinant; tags: N-terminal GST; chain copies: 3; dsDNA, one strand shown
HSF1, sequence (Q00613 whole entry): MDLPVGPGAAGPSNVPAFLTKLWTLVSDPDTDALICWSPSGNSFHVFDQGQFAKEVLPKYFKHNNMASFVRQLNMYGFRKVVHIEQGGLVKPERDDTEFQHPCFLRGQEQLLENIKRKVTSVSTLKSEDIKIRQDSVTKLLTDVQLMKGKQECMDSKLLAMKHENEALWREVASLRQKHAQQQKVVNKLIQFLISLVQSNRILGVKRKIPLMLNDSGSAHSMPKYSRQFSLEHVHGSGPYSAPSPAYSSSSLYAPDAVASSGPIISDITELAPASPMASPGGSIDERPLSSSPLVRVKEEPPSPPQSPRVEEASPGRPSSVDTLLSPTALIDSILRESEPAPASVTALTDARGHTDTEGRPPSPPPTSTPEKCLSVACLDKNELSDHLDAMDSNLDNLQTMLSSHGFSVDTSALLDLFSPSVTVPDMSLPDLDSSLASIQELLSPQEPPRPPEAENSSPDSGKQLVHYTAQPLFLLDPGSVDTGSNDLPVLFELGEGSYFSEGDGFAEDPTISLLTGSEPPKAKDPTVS
Procedure, shortened: as §1

[3] = target: T1, SPIC (Homo sapiens, UniProt Q8N5J4 1-248); settings: protein: recombinant; tags: N-terminal GST; dsDNA, one strand shown
T1 sequence: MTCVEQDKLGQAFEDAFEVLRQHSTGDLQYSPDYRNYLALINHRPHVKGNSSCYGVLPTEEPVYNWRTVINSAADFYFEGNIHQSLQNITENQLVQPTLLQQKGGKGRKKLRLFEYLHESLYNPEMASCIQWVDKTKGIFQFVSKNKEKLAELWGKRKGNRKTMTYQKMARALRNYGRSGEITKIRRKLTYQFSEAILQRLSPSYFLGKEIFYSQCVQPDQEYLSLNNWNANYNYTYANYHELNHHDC
Procedure, shortened: as §1

[4] = target: ELF4 (Homo sapiens, UniProt Q99607 1-663); settings: protein: recombinant; tags: N-terminal GST; dsDNA, one strand shown
ELF4, sequence (Q99607 whole entry): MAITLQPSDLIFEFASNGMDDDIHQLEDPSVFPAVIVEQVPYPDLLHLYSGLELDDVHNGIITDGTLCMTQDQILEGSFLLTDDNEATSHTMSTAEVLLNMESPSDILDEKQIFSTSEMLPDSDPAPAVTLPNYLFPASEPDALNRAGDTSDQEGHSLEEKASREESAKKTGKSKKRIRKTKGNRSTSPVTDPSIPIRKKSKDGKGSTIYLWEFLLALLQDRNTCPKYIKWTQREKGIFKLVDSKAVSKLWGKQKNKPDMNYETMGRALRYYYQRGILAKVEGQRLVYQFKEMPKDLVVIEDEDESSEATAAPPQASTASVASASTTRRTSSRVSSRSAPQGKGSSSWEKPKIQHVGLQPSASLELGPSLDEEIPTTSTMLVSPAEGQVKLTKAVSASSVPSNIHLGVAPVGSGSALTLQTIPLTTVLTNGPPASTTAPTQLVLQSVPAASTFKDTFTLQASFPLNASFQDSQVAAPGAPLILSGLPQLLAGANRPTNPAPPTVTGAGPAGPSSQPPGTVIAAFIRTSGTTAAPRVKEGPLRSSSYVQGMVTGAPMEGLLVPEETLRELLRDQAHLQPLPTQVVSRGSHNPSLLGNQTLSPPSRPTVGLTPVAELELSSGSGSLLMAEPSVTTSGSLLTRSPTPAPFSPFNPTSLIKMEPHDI
Procedure, shortened: as §1

[5] = target: T2, ELK4 (Homo sapiens, UniProt P28324-2 1-405); settings: protein: recombinant; tags: N-terminal GST; dsDNA, one strand shown
T2 sequence: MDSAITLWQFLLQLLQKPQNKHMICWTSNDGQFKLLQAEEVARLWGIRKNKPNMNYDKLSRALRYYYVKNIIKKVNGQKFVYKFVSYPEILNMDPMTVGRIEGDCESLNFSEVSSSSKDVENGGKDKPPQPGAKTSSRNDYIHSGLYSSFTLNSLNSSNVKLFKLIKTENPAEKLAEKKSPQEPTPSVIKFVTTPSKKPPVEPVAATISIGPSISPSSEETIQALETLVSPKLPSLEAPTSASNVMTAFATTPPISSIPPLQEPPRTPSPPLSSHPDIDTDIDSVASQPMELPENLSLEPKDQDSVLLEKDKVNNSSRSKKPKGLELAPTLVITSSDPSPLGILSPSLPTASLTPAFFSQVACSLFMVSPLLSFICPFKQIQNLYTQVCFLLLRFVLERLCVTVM
Procedure, shortened: as §1

[6] = target: T3, ELF3 (Homo sapiens, UniProt P78545 1-371); settings: protein: recombinant; tags: N-terminal GST; dsDNA, one strand shown
T3 sequence: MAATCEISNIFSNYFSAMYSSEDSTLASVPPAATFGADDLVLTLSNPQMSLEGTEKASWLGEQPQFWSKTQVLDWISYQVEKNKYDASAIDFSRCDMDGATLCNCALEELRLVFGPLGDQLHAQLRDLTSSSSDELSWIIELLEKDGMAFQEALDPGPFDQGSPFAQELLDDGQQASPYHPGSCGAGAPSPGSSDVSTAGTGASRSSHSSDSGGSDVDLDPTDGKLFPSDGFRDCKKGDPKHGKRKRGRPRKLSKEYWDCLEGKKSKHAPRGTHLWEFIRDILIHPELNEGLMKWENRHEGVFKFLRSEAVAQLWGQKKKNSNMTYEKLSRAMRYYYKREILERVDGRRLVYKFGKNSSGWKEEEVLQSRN
Procedure, shortened: as §1

[7] = target: CRX (Homo sapiens, UniProt O43186 1-299); settings: protein: recombinant; tags: N-terminal GST; dsDNA, one strand shown
CRX, sequence (O43186 whole entry): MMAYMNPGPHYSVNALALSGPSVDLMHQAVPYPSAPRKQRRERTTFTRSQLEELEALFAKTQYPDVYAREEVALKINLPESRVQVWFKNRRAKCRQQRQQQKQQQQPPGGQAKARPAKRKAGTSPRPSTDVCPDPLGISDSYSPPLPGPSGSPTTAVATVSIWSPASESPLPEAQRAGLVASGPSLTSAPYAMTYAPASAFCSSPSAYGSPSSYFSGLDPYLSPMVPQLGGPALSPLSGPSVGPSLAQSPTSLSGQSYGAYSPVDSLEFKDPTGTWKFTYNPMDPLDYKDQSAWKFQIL
Procedure, shortened: as §1

[8] = target: T4, ETV3L (Homo sapiens, UniProt Q6ZN32 1-361); settings: protein: recombinant; tags: N-terminal GST; dsDNA, one strand shown
T4 sequence: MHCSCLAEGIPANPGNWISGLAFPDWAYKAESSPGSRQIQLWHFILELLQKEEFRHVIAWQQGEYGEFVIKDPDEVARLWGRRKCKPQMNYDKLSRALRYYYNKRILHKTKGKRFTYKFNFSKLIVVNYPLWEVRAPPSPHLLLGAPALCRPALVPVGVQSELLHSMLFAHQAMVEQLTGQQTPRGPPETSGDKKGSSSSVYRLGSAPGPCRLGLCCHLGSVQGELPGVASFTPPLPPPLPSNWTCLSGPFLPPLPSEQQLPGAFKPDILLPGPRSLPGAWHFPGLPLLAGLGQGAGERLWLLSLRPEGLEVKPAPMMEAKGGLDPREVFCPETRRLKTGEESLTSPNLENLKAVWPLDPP
Procedure, shortened: as §1

[9] = target: T5, ETV7 (Homo sapiens, UniProt Q9Y603 1-341); settings: protein: recombinant; tags: N-terminal GST; dsDNA, one strand shown
T5 sequence: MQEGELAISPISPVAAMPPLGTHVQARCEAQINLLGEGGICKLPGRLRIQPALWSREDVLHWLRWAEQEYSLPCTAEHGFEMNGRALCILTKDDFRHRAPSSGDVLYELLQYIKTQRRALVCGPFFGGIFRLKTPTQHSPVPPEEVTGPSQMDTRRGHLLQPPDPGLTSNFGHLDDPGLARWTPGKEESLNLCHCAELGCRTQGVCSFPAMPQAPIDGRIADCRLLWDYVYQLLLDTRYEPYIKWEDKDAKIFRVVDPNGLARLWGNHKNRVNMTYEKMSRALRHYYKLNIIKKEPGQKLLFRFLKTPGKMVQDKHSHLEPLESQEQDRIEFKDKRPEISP
Procedure, shortened: as §1

[10] = target: T6, ETV3 (Homo sapiens, UniProt P41162-2 1-143); settings: protein: recombinant; tags: N-terminal GST; dsDNA, one strand shown
T6 sequence: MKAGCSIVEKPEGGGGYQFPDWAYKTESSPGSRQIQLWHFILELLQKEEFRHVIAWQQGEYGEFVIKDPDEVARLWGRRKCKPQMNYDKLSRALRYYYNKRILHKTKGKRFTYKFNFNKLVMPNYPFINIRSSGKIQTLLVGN
Procedure, shortened: as §1

[11] = target: ETV6 (Homo sapiens, UniProt P41212 1-452); settings: protein: recombinant; tags: N-terminal GST; dsDNA, one strand shown
ETV6, sequence (P41212 whole entry): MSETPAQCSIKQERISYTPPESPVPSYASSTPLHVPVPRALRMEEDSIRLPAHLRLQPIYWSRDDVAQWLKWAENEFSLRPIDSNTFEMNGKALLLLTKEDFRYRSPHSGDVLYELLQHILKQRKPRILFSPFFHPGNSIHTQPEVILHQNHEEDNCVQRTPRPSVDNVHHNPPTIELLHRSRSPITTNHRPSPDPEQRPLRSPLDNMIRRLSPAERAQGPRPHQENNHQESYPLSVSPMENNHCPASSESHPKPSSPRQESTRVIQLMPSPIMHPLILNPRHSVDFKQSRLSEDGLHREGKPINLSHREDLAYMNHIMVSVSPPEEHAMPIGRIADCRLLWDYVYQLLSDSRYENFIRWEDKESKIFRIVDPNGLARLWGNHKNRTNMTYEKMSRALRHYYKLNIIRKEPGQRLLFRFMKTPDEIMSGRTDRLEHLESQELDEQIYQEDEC
Procedure, shortened: as §1

[12] = target: T7, FEV (Homo sapiens, UniProt Q99581 1-238); settings: protein: recombinant; tags: N-terminal GST; dsDNA, one strand shown
T7 sequence: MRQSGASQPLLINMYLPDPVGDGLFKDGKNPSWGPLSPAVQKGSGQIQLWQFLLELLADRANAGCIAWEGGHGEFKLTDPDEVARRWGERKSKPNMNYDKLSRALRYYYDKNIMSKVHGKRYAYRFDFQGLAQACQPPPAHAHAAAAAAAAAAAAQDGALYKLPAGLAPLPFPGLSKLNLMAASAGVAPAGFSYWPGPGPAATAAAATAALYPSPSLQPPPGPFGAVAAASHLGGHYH
Procedure, shortened: as §1

[13] = target: ETV1 (Homo sapiens, UniProt P50549 1-477); settings: protein: recombinant; tags: N-terminal GST; dsDNA, one strand shown
ETV1, sequence (P50549 whole entry): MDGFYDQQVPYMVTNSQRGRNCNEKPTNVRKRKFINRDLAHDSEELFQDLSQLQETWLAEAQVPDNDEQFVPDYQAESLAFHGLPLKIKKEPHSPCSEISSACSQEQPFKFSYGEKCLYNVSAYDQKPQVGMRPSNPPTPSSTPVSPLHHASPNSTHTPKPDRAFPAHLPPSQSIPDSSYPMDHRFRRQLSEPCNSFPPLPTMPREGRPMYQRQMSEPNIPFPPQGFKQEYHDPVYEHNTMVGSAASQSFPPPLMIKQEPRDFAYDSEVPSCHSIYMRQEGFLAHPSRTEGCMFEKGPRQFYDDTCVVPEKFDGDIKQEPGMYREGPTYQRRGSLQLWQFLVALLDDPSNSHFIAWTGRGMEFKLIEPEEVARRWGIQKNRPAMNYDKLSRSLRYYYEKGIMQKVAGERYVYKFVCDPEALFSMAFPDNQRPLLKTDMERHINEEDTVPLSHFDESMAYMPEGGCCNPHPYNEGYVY
Procedure, shortened: as §1

[14] = target: T8, ERF (Homo sapiens, UniProt P50548 1-548); settings: protein: recombinant; tags: N-terminal GST; dsDNA, one strand shown
T8 sequence: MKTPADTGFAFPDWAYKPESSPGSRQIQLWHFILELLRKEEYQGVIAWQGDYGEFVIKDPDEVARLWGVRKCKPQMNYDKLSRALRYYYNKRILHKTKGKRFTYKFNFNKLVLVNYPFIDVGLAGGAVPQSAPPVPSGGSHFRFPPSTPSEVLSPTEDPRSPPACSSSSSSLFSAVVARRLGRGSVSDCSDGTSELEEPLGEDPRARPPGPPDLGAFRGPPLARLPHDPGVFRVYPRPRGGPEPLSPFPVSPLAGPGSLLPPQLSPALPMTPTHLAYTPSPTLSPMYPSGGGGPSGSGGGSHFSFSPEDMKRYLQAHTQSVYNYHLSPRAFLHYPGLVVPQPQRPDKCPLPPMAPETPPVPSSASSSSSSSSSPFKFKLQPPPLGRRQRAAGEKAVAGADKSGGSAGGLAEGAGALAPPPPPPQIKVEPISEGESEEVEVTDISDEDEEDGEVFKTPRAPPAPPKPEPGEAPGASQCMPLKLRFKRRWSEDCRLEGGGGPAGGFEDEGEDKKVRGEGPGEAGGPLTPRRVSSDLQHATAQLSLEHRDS
Procedure, shortened: as §1

[15] = target: T9, ETS2 (Homo sapiens, UniProt P15036 1-469); settings: protein: recombinant; tags: N-terminal GST; dsDNA, one strand shown
T9 sequence: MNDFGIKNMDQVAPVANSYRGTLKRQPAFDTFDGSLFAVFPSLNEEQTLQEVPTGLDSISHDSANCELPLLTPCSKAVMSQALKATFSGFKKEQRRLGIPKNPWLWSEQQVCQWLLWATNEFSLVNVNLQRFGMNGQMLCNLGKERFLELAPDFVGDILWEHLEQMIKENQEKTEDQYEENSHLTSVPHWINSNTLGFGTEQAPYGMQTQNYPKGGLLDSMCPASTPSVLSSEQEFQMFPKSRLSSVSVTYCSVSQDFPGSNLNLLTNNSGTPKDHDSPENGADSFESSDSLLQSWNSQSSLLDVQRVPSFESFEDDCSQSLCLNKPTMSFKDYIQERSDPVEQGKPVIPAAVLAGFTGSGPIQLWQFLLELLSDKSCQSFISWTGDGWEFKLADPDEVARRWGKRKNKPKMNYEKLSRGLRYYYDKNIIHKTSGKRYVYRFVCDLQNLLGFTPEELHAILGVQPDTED
Procedure, shortened: as §1

[16] = target: T10, SPDEF (Homo sapiens, UniProt O95238 1-335); settings: protein: recombinant; tags: N-terminal GST; dsDNA, one strand shown
T10 sequence: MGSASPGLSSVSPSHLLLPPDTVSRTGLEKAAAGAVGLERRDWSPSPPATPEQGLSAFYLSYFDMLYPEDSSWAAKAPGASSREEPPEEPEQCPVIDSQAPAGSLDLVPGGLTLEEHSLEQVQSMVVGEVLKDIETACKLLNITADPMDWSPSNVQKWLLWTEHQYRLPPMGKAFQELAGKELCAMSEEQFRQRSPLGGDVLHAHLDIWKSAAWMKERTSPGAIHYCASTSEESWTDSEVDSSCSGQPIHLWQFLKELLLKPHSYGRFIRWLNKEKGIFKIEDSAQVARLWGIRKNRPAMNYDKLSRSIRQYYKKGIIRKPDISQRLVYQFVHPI
Procedure, shortened: as §1

[17] = target: T11, ELF5 (Homo sapiens, UniProt Q9UKW6-2 1-255); settings: protein: recombinant; tags: N-terminal GST; dsDNA, one strand shown
T11 sequence: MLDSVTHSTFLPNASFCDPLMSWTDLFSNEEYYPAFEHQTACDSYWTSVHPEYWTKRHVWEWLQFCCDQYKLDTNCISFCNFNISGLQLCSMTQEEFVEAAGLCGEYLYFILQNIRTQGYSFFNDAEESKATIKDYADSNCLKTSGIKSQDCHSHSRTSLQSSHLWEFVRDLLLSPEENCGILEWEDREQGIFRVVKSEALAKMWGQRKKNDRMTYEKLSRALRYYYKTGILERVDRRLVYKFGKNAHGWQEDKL
Procedure, shortened: as §1

ETV5, sequence (P41161 whole entry, the tested form may be a part): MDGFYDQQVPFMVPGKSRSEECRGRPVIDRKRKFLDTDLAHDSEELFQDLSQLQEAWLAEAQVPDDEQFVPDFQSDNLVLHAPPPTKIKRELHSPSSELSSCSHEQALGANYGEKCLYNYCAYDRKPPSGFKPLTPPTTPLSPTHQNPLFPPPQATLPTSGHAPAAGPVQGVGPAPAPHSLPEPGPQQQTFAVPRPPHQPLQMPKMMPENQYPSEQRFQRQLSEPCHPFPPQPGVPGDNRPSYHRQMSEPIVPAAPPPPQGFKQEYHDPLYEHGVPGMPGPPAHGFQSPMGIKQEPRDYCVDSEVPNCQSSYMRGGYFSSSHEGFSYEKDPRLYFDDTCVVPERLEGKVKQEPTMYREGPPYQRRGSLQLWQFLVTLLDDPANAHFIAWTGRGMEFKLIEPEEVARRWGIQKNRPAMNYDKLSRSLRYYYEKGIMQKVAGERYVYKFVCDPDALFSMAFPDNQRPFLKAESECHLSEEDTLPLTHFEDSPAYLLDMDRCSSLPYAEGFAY

Sequence | binding signal [1] | binding signal [2] | binding signal [3] | binding signal [4] | binding signal [5] | binding signal [6] | binding signal [7] | binding signal [8] | binding signal [9] | binding signal [10] | binding signal [11] | binding signal [12] | binding signal [13] | binding signal [14] | binding signal [15] | binding signal [16] | binding signal [17]
AATCGA | 1.05 fold enrichment (6-mer frequency, TF over GST control) | 1.38 fold enrichment (6-mer frequency, TF over GST control) | 1.11 fold enrichment (6-mer frequency, TF over GST control) | 1.03 fold enrichment (6-mer frequency, TF over GST control) | 1.03 fold enrichment (6-mer frequency, TF over GST control) | 1.11 fold enrichment (6-mer frequency, TF over GST control) | 1.2 fold enrichment (6-mer frequency, TF over GST control) | 1.04 fold enrichment (6-mer frequency, TF over GST control) | 1.08 fold enrichment (6-mer frequency, TF over GST control) | 1.07 fold enrichment (6-mer frequency, TF over GST control) | 1.01 fold enrichment (6-mer frequency, TF over GST control) | – | – | – | – | – | –
TAGAAA | 1.03 fold enrichment (6-mer frequency, TF over GST control) | 3.06 fold enrichment (6-mer frequency, TF over GST control) | 1.12 fold enrichment (6-mer frequency, TF over GST control) | 1.1 fold enrichment (6-mer frequency, TF over GST control) | 1.13 fold enrichment (6-mer frequency, TF over GST control) | – | 1.58 fold enrichment (6-mer frequency, TF over GST control) | 1.08 fold enrichment (6-mer frequency, TF over GST control) | 1.12 fold enrichment (6-mer frequency, TF over GST control) | 1.05 fold enrichment (6-mer frequency, TF over GST control) | 1.06 fold enrichment (6-mer frequency, TF over GST control) | 1.04 fold enrichment (6-mer frequency, TF over GST control) | 1.13 fold enrichment (6-mer frequency, TF over GST control) | 1.04 fold enrichment (6-mer frequency, TF over GST control) | 1.08 fold enrichment (6-mer frequency, TF over GST control) | 1.04 fold enrichment (6-mer frequency, TF over GST control) | –
GATAAT | 1.05 fold enrichment (6-mer frequency, TF over GST control) | 1.98 fold enrichment (6-mer frequency, TF over GST control) | 1.27 fold enrichment (6-mer frequency, TF over GST control) | 1.1 fold enrichment (6-mer frequency, TF over GST control) | 1.09 fold enrichment (6-mer frequency, TF over GST control) | – | 2.88 fold enrichment (6-mer frequency, TF over GST control) | 1.12 fold enrichment (6-mer frequency, TF over GST control) | 1.12 fold enrichment (6-mer frequency, TF over GST control) | 1.15 fold enrichment (6-mer frequency, TF over GST control) | 1.05 fold enrichment (6-mer frequency, TF over GST control) | – | 1.14 fold enrichment (6-mer frequency, TF over GST control) | 1.11 fold enrichment (6-mer frequency, TF over GST control) | 1.18 fold enrichment (6-mer frequency, TF over GST control) | – | 1.08 fold enrichment (6-mer frequency, TF over GST control)

Reference: paper PMC7862700, “An all-to-all approach to the identification of sequence-specific readers for epigenetic DNA modifications on cytosine”
